Most compounds without a hit are left out; they make up all but 19% or so of the library.
TDP1 cell noCPT – qHTS for Inhibitors of human tyrosyl-DNA phosphodiesterase 1 (TDP1): qHTS in cells in absence of CPT. DT40 Tdp1-/- hTDP1 cells, no CPT, ATP luminescence, 48 h. Potency, µM (top dose mostly 46.2 µM), for inactives: at the top dose activity change, negative = growth inhibition, hits mostly inhibitors. 15% of 420,000 active; further: potency means the concentration at half of the fitted maximal effect; nearly all actives have a fitted effect of over 55% in size
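Chicken DT40 Tdp1-/- cells stably complemented with human TDP1 were seeded at 400 cells/well with DMSO in place of 20 nM camptothecin. After compound pinning, cells grew at least 48 hr at 37 °C; viability read by CellTiter-Glo luminescence.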
HT1080-NT tox – kills 2HG-producing HT-1080-NT fibrosarcoma cells; HT-1080-NT fibrosarcoma viability, CellTiter-Glo ATP luminescence, 48 h; Potency, µM (top dose mostly 46.1 µM), without a hit: top-dose activity, negative = less viability, most hits filed as cytotoxic; 1.6% of 360,000 active; AID 686970;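 further: NT is the 2HG producing partner of a matched IDH1 knockdown line; potency means the concentration at half of the fitted maximal effect; 0% = DMSO-treated cells and -100% = media-only wells without cells; nearly all actives have a fitted effect of over 55% in size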
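Viability of the 2HG-overproducing fibrosarcoma line after 48 hours of compound exposure at 37 degrees C was determined by luminescence with CellTiter-Glo, and concentration-effect curves were then fitted and categorized.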
HT1080 IDH1KD tx – kills HT-1080 cells with IDH1 knockdown; Potency, µM (top dose mostly 46.1 µM), without a hit: at the top dose activity, negative = toxicity, usual class: cytotoxic; AID 686971; HT-1080 IDH1 knockdown viability, ATP luminescence, 48 h; 2% of 360,000 active;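 further: potency means the concentration at half of the fitted maximal effect; 0% = DMSO wells and -100% = cell-free medium wells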
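In this qHTS, HT-1080 cells depleted of IDH1 are exposed for 48 h at 37 °C to compound titrations. Toxicity is scored from CellTiter-Glo luminescence, with DMSO as full viability and medium alone as none.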
ELG1 DNA repair – inhibitors of ELG1-dependent DNA repair in HEK293T cells; Potency, µM (titrated, usually from 46.1 µM), for the others: top-dose activity change, negative = inhibition, hits mostly inhibitors; 2.3% of 330,000 active; HEK293T ELG1-luciferase reporter, luminescence, 16 h; DNA damage induced by 5-fluorouridine; further: potency means the concentration at half of the fitted maximal effect; nearly all actives have a fitted effect of over 55% in size
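HEK293T cells expressing luciferase-tagged ELG1 (2,000/well) received 5-Fluorouridine plus compound or DMSO for 16 hr at 37 °C. Luciferase was read by ONE-Glo luminescence after 30 min at room temperature.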
TDP1 cell CPT – DT40-hTDP1 cell growth loss with CPT | chicken DT40 Tdp1-/-;hTDP1 cells + 20 nM CPT, ATP luminescence, 48 h | Potency, µM (series often up to 46.2 µM), without a hit: top-dose activity change, negative = growth inhibition, actives largely listed as inhibitors | AID 686979 | 12% of 420,000 active; further: potency means the concentration at half of the fitted maximal effect; nearly all actives have a fitted effect of over 55% in size
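Cell growth measured by CellTiter-Glo luminescence after a minimum 48 h, 37 C compound exposure with 20 nM CPT in Tdp1-knockout DT40 cells stably expressing hTDP1, seeded 400/well; qHTS titration format.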
IL-1B inflam inh – blocks inflammasome-driven IL-1 beta release. AID 743279. 4.7% of 360,000 active. activity change, % at 57.5 µM. THP-1 LPS/ATP IL-1B secretion, AlphaLISA, 16 h; hits give low values; in the data active means activity change below about -50%; inconclusive means mostly about -30% to -49%
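Secreted IL-1B measured by AlphaLISA bead assay after 16 h compound exposure of THP-1 cells; compounds (final up to 57.5 uM) added 1 h before LPS (250 ng/mL) and ATP (1.25 mM) stimulation; lower signal means less secretion.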
Numbers without * were called inactive; ? = inconclusive; nt = no result given; [ ] = another dose, or the depositor's remark. Unless noted, the call rests on the fitted dose curve; in most records, active means well fitted curve in the direction sought with a large enough effect; inconclusive means small, poorly fitted or top-dose-only effect, or another doubt; inactive means no such curve, though single readings can be large; an effect the other way counts as inactive or inconclusive. Unless noted, on the % scale 0 is the no-effect control and ±100 the full control effect.

SMILES	TDP1 cell noCPT	HT1080-NT tox	HT1080 IDH1KD tx	ELG1 DNA repair	TDP1 cell CPT	IL-1B inflam inh
Nc1nc(=O)n(C2CC(O)C(CO)O2)cc1F (centres undefined)	?	-20%	5.2µM*	nt	?	18
CC1(C)CC(=O)C2=C(C1)NC(Nc1nc3ccccc3o1)=NC2c1cccc(O)c1 (centres undefined)	?	nt	nt	nt	7%	nt
CC(=O)c1ccc(-c2c(C)cc3oc(=O)cc(-c4ccccc4)c3c2C)cc1	23µM*	-3%	-6%	?	18µM*	17
O=C(CCn1cnc(-c2ccccc2)c1-c1ccccc1)N/N=C/c1ccc(O)cc1	?	?	?	?	?	32
O=C(CSc1nnc(-c2cccnc2)n1-c1ccccc1)Nc1ccccn1	16µM*	0%	2%	-5%	?	23
CN(C(=O)c1ccccc1Cl)C1CCCCC1	-18%	17%	-2%	4%	-7%	4
CN(C)C(=O)CCc1ccc2c3c([nH]c2c1)[C@]1(C)[C@@H](C(=O)N2CCOCC2)C[C@H](CC(=O)NC(C)(C)C)C(=O)N1CC3	4%	3%	5%	?	13%	8
COc1ccc(-n2c(C)cc(/C=C3\C(=N)N4N=C(CC(=O)N5CCOCC5)SC4=NC3=O)c2C)c(OC)c1	?	-17%	?	13%	?	8
[N-]=[N+]=NC[C@H](Cc1ccccc1)N1CC[C@@H](OCc2ccccc2)CCC1=O	?	0%	-1%	16%	?	-4
Cc1ccc(NC(=O)Cn2nnc(C(=O)NCc3ccc(Cl)cc3)c2N)cc1F	23%	0%	-10%	0%	1%	11
CCCCN(CC)c1nc(-c2ccncc2)nc2ccccc12	?	?	?	23µM*	16µM*	-15
C[C@@H](C(=O)NC1CCCC1)N1C(=O)N2CCc3c([nH]c4ccccc34)[C@@]2(C)C1=O	?	-4%	-5%	-6%	21µM*	24
COc1ccc(CCNC2CCC(c3ccccc3)CC2)cc1 (centres undefined)	?	18µM*	?	1%	-73%	?
COC(=O)c1ccccc1S(=O)(=O)N1CCC(C(=O)NCc2ccccn2)CC1	5%	9%	6%	nt	0%	13
CCc1nn2c(=O)cc(COC(=O)c3ccccc3NC(=O)c3ccc(C(C)(C)C)cc3)nc2s1	-23%	nt	nt	nt	4%	nt
COC(=O)c1cc(CNC(=O)c2ccccc2OC)cc(NC(=O)c2ccccc2F)c1	16µM*	nt	nt	nt	21µM*	nt
Cc1ccc(CCNC(=O)Cn2ccc3cc(S(=O)(=O)N4CCCC4)ccc32)cc1	23µM*	-17%	-6%	4%	?	21
O=C1ON=C(c2ccccc2)/C1=C\c1ccco1	-5%	10%	12%	?	-14%	5
c1ccc(CCCNc2ncnc3nc[nH]c23)cc1	21µM*	9%	-2%	-15%	?	4
COc1cc2c(cc1OC)C(c1ccccc1)N(C(=O)c1ccco1)CC2 (centres undefined)	21µM*	-6%	-10%	10%	21µM*	-23
Cc1ccc(NC(=S)NNc2ncc(C(F)(F)F)cc2Cl)c(C)c1	?	?	?	21µM*	?	0
CC(=O)Nc1ccc(NS(=O)(=O)c2cccc3ccccc23)cc1	-18%	-5%	?	-11%	?	9
COc1cc(-c2noc(-c3ccc(NCc4ccco4)c([N+](=O)[O-])c3)n2)cc(OC)c1OC	7.3µM*	nt	nt	nt	12µM*	nt
COc1cc(-c2nc(S(=O)(=O)c3ccc(C)cc3)c(N3CCOCC3)o2)cc(OC)c1OC	9.2µM*	3%	-14%	?	12µM*	5
CC/C(=N\NC(=O)CCC(=O)NCc1ccccc1)c1ccc(O)cc1	4.1µM*	1%	-14%	2%	2.9µM*	12
SMILES	TDP1 cell noCPT	HT1080-NT tox	HT1080 IDH1KD tx	ELG1 DNA repair	TDP1 cell CPT	IL-1B inflam inh
CCOC(=O)CNC(=O)Cn1c(C)cc2ccccc2c1=O	1%	8%	10%	3%	-29%	-65*
c1coc(CNc2nc3sc4c(c3c3ncnn23)CCCC4)c1	12µM*	1%	-4%	?	?	-4
CCCC(C)NC(=O)COc1ccc(Sc2ccc(OCC(=O)NC(C)CCC)cc2)cc1 (centres undefined)	12µM*	-22%	-8%	-5%	8.2µM*	-1
COc1ccc(N/C=C(\C#N)c2nc3ccccc3n2C)c(OC)c1	23µM*	-12%	-8%	26µM*	?	-9
COc1cccc(C(=O)N[C@@H](C)C(=O)N2CCC3(CC2)NCCc2[nH]cnc23)c1	-12%	4%	-2%	?	-6%	1
O=C(Nc1ccccc1)Nc1cccc2cccnc12	-18%	-13%	-12%	?	2%	-15
O=C(Nc1ccc(S(=O)(=O)N2CCCCC2)cc1)C1CC(=O)N(c2ccccc2)C1 (centres undefined)	?	-3%	-1%	-3%	?	-11
CCOC(=O)c1[nH]c2c(c1-c1ccccc1)C(=O)CC(c1ccccc1)C2 (centres undefined)	?	1%	-13%	?	-26%	13
Cc1ccc(S(=O)(=O)NCCc2cc3ccc(C)c(C)c3[nH]c2=O)cc1	18µM*	3%	-3%	-21%	?	3
O=C(O)c1ccc(N/N=C/C2=C(N3CCOCC3)C(=C\c3ccccc3)/CC2)cc1	21µM*	15µM*	15µM*	?	?	-9
CSCCC(NC(=O)c1ccco1)C(=O)Nc1ccncc1 (centres undefined)	2%	11%	3%	10%	3%	19
Cc1ccc(OCCn2c(-c3ccc(Cl)cc3)nc3ccccc3c2=O)c(C)c1	5%	nt	nt	nt	-19%	nt
CCNC(=O)c1ccccc1NC(=O)C1CC(=O)N(C(C)C)C1 (centres undefined)	11%	0%	1%	18%	7%	0
NC(=NCCc1ccccc1)NC(=O)c1cc(Cl)ccc1O	18µM*	-12%	-22%	nt	?	-11

Compound activity (PubChem)
